Data on 24 molecules can be found in PubChem BioAssay (NCI).

The panel holds about 83,000 compounds, 20% with a hit somewhere; the sample as a whole holds those more often.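 Each cell line was grown in a 96-well plate and treated with one concentration of compound for 48 hours. Values below 10 were considered active.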 Unmarked numbers belong to inactive results. Active and inactive are the calls of the source.

The subject of this test is MDA-MB-468 breast. Kind of test: NCI-60 one-dose screen, 48 h (100 = growth as untreated, 0 = no growth, -100 = all killed). To be noted: 10 µM unless noted.
As to `COc1ccc(-c2cc(-c3cc(OC)c(OC)c(OC)c3)nc(N3CCOCC3)c2C#N)cc1`, the growth is 76%.

Take `O=C(CCl)N1c2cccc3cccc(c23)N(C(=O)CCl)C1c1cn(-c2ccccc2)nc1-c1cccc([N+](=O)[O-])c1`: the growth is 101%.

Take `COc1ccc(C2=Nc3c(N)ncnc3NC(c3cccc(Nc4ccnc5cc(C(F)(F)F)ccc45)c3)C2)cc1` (centres undefined): the growth is 46.9%.

Turning to `CCCCN(CCCC)CCCn1c(-c2ccccc2)ccc1-c1ccccc1`, the growth is 43%.

On to `COc1cc(C(=O)n2nc(N3CCOCC3)c3cc(-n4cccc4)ccc32)cc(OC)c1OC`, for which the growth was 49.2%.

With `CC(C)(C)OC(=O)CN1CCc2c(sc3ncnc(N/N=C/c4ccccc4Br)c23)C1`, the growth is 88.5%.

As to `CCN(CC)C12CCCCC1(C)C(C#N)(C#N)C(C#N)=C(N)O2` (centres undefined), the growth was 93.5%.

For the molecule `CCCCc1ccc(Nc2ccc(Nc3ccc(CCCC)cc3S(=O)(=O)O)c3c2C(=O)c2ccccc2C3=O)c(S(=O)(=O)O)c1`, the growth was 112%.

Take `COc1cc2c(cc1O)CC[C@@H]1[C@@H]2CC[C@]2(C)[C@@H](OCCN(C)C)CC[C@@H]12`: the growth was 19.3%.

Take `O=S(=O)(c1ccc(N/N=C\c2ccccc2Cl)cc1)c1ccc(N/N=C/c2ccccc2Cl)cc1`: the growth is 91.5%.

For the molecule `N#CCCN(CCCN1CCOCC1)CN1C(=O)c2ccccc2C1=O`, the growth is 92.2%.

With `O=C(CNc1nnc(-c2ccc(Cl)cc2)o1)Nc1ccc(-c2nc3ccccc3s2)cc1`, the growth was -10.2% (active).

For `CC1(C)CC[C@]2(C(=O)N[C@H](CO)Cc3ccccc3)CC[C@]3(C)C(=CC[C@@H]4[C@@]5(C)CCCNC(C)(C)[C@@H]5CC[C@]43C)[C@@H]2C1`, the growth was 37.8%.

Regarding `N#CC1=C(N)Oc2c(ccc3cccnc23)C1c1ccccc1` (centres undefined), the growth is -7.81% (active).

With `CN1C(=O)/C(=C/c2ccc(C(=O)Nc3ncc(Cc4ccc(Cl)cc4)s3)cc2)SC1=S`, the growth was 25.2%.

Take `COc1cc2cc(c1Cl)N(C)C(=O)C[C@H](OC(=O)[C@H](C)N(C)C(=O)CCS)C[C@]1(C)O[C@H]1[C@H](C)[C@@H]1C[C@@](O)(NC(=O)O1)[C@H](OC)/C=C/C=C(\C)C2`: the growth was 42%.

With `COc1ccc(-c2nc3cc(C(=O)Nc4cc(OC)c(OC)c(OC)c4)ccc3n2C2CCCCC2)cc1`, the growth was 128%.

`NNc1ccc(S(N)(=O)=O)cc1`: the growth was 100%.

On to `CCO/C=N/C1=C(C#N)C(c2ccc(F)cc2)c2sc3c(C)cccc3c2O1` (centres undefined), for which the growth is 6% (active).

For `CN1C(=O)N(C)C2C1NN=c1s/c(=C\c3ccccc3F)c(=O)n12` (centres undefined), the growth is 11.6%.

Turning to `CCOC(=O)c1cnn2c(-c3ccc(Cl)cc3)nc(NCc3ccccc3)nc12`, the growth is 84.8%.

Regarding `CNCCNc1nc2ccccc2c2c(=O)c3cc(F)ccc3oc12`, the growth is 59.1%.

For the molecule `CCc1cc2c(cc1Cl)nc1c(=O)[nH]c(=O)nc-1n2CCOCC(C)(C)C`, the growth is 44.3%.

Take `N#C/C(=C\c1ccccn1)c1nc2cc(Cl)ccc2s1`: the growth was 55.5%.
